RXFP1 antagonist: qHTS Assay for Antagonists of the Relaxin Receptor RXFP1; Relaxin receptor 1 (Homo sapiens), Q9HBX9; HEK293-RXFP1, relaxin-stimulated cAMP HTRF, 30 min; active compounds read low; activity change, negative = inhibition, % at 57.5 µM; 350,000 compounds, 0.59% hits;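 active = activity change of -60% or lower, but not beyond a set lower limit; inconclusive = change between -60% and -40%, or beyond the set limit; inactive = change above -40%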
Target sequence (Q9HBX9 whole entry, looked up): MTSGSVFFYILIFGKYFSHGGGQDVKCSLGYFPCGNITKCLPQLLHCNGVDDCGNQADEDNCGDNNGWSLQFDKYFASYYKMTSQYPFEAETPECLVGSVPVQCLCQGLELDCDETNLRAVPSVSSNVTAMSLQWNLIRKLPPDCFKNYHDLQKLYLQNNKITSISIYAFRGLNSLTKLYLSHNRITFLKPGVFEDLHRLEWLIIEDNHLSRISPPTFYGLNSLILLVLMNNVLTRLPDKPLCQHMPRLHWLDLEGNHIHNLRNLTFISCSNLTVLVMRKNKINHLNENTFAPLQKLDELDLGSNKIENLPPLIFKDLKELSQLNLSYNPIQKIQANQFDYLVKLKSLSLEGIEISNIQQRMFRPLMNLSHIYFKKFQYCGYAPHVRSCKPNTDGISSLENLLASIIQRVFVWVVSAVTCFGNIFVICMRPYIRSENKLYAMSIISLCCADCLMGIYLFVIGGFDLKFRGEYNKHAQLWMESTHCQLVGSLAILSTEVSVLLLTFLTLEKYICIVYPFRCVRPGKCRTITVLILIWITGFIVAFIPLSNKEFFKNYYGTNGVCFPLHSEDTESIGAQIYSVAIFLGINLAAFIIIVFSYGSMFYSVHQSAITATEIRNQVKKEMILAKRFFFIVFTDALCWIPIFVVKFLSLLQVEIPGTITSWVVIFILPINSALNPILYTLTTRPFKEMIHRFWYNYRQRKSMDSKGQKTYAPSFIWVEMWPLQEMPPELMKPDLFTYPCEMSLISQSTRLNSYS
Akt phos inh: HTS Assay for Inhibitors of Akt Phophorylation: Primary Screen | Neuro2A IGF-stimulated pAkt S473 HTRF, 20 min; active compounds read low | AID 651550, 2012 | activity change, % for hits at 50 µM | 360,000 compounds, 0.32% hits; in the data active = activity change below about -80%; inconclusive = mostly about -51% to -80%
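Neuro2A cells in DMEM with 0.5% FBS, overnight at 37 deg C, given compound at single 50 µM final, then IGF (6 nM final) for 20 min at 37 deg C. Lysed; phospho-Akt Ser473 by HTRF after 24 h, 665/615 ratio.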
RXFP1 ag: qHTS Assay for Agonists of the Relaxin Receptor RXFP1 | AID 2676, 2010 | HEK293T-RXFP1 cAMP TR-FRET, 30 min; response scale: percent of porcine relaxin response, buffer zero | Potency, µM (top dose mostly 57.5 µM), hits mostly activators | 370,000 compounds, 0.3% hits | Relaxin receptor 1 (Homo sapiens), Q9HBX9; active = well fitted activation curve with a large enough effect; inconclusive = small, poorly fitted or top-dose-only effect; also: nearly all actives have a fitted effect of over 60% in size
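HEK293 cells stably expressing RXFP1, treated 30 min at 37C with compounds plus PDE4 inhibitor Ro 20174; cAMP measured by HTRF TR-FRET. Normalized to buffer and 29 nM porcine relaxin; EC50 by Hill fit.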
gsp antag: qHTS for Antagonists of gsp, the Etiologic Mutation Responsible for Fibrous Dysplasia/McCune-Albright Syndrome: qHTS; gsp-mutant cells, cAMP HTRF, 30 min; Potency, µM (doses to about 76.9 µM), hits mostly inhibitors; 340,000 compounds, 0.4% hits; AID 624288, 2012; calls by dose curve; cell line not stated here;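 also: intracellular cAMP measured with PDE inhibitor Ro 20-1724 present during compound exposure; nearly all actives have a fitted effect of over 65% in size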
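HTRF cAMP measurement after 30 min RT detection following 30 min, 37C compound treatment alongside […] (added as 300 uM solution) in G418-selected cells seeded at 2000/well and grown 16–24 h.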
gsp agonist: qHTS for Agonist of gsp, the Etiologic Mutation Responsible for Fibrous Dysplasia/McCune-Albright Syndrome: qHTS. AID 624287, 2012. gsp mutant cells, cAMP HTRF, 30 min. 340,000 compounds, 0.13% hits. Potency, µM (series often up to 76.9 µM), most hits filed as activators; active = well fitted activation curve with a large enough effect; inconclusive = small, poorly fitted or top-dose-only effect, or another doubt; inactive = no such curve, though single readings can be large or run the other way; cell line not stated here;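 also: phosphodiesterase inhibitor Ro 20-1724 added with compounds to block cAMP breakdown; nearly all actives have a fitted effect of over 60% in size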
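Cells stably selected in G418 were plated at 2000/well, grown 16-24 hr, then given compounds in DMSO with the PDE inhibitor […] (300 uM solution added) for 30 min at 37C; cAMP was read by HTRF.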
Large screens that a line does not name were inactive. A selection: hits, their analogues and other compounds. The true share with any hit is near 1.2%.

Clc1ccccc1N=C1NN=C(c2cccs2)CS1	RXFP1 antagonist -83
COc1ccc2cc(C(=O)NCc3ccc4c(c3)CCN4C(=O)c3ccc(F)cc3)[nH]c2c1	none (no result: Akt phos inh, gsp antag, gsp agonist)
CCOCCCn1c(=S)[nH]c2cc(C(=O)NCC(OC)OC)ccc2c1=O	RXFP1 antagonist -66
CCCCC(=O)N(CCOC)c1nnc(-c2ccc(OC)cc2)s1	Akt phos inh -103%, gsp agonist inconclusive
COc1cccc(C2/C(=C(/O)c3ccc4c(c3)CC(C)O4)C(=O)C(=O)N2CCCn2ccnc2)c1 (centres undefined)	RXFP1 ag inconclusive, gsp agonist 13µM
Cc1cc2nc(-c3ccc(SCC(=O)N4CCOCC4)nc3)[nH]c2cc1C	none
O=C1Cc2cc(CCN3CCN(c4nsc5ccccc45)CC3)c(Cl)cc2N1	RXFP1 antagonist -107 (no result: Akt phos inh, gsp antag, gsp agonist)
Cc1[nH]n(-c2ccc([N+](=O)[O-])cc2)c(=O)c1C=NCC1CCCO1 (centres undefined)	none
O=C(O)c1ccc2c3c(cccc13)C(=O)N(c1ccccc1)C2=O	none
CN(C)c1ccc(NC(=O)N2CCOCC2)cc1	RXFP1 antagonist -69, gsp antag inconclusive
Cc1onc(-c2ccccc2Cl)c1C(=O)NCc1ccccn1	none
O=C(Cn1cc(SCc2c(F)cccc2Cl)c2ccccc21)N1CCCCCC1	none (no result: Akt phos inh, gsp antag, gsp agonist)
COc1ccc(-n2nnc3c(=O)n(CC(=O)NCC4CCCO4)cnc32)cc1 (centres undefined)	RXFP1 ag 11µM, gsp agonist 7.9µM
COc1ccc(C(=O)N2CC(=O)Nc3ccc(F)cc3C2c2ccc(F)cc2)c(OC)c1 (centres undefined)	none (no result: Akt phos inh, gsp antag, gsp agonist)
COc1cc(C2/C(=C(\O)c3ccc4c(c3)CC(C)O4)C(=O)C(=O)N2CCCn2ccnc2)cc(OC)c1OC (centres undefined)	none
O=Cc1cc(N=Nc2ccccc2Cl)ccc1O	RXFP1 antagonist -65, gsp antag inconclusive
O=C(Nc1ccc2c(c1)nc1n2CCN(Cc2ccccc2)C1)NC1CCCCC1	Akt phos inh -90%
OC1(c2ccccc2)CCNCC1	none (no result: Akt phos inh, RXFP1 ag, gsp antag, gsp agonist)
CC1OC(CC(=O)O)CC2=C1C(=O)c1c(O)cccc1C2=O (centres undefined)	RXFP1 antagonist -63, gsp antag inconclusive (no result: RXFP1 ag)
COc1cccc(C(=O)N(Cc2nc(-c3ccc(C)cc3)no2)C(C)C)c1	Akt phos inh -100%
Cc1cccc(NS(=O)(=O)c2ccc3c(c2)CC(C)N3C(=O)C2CCC2)c1C (centres undefined)	none (no result: Akt phos inh, gsp antag, gsp agonist)
O=C(CSc1nc2c(oc3ccccc32)c(=O)n1Cc1ccco1)Nc1ccccc1Cl	none (no result: RXFP1 antagonist, Akt phos inh, gsp antag, gsp agonist)
CCc1ccc(NC(=O)C(=O)NCC2CCCO2)cc1 (centres undefined)	none
O=C(c1ccc2c(=O)n3c(nc2c1)CCCCC3)N1CCN(c2ccccc2)CC1	none
Cc1ccc(SCc2c(C(=O)N/N=C/c3ccoc3)nnn2-c2nonc2N)cc1	gsp antag 32µM
CCOC(=O)N1CCN(C(=O)Cc2ccc(-n3c(=O)[nH]c4ccccc4c3=O)cc2)CC1	Akt phos inh -109%
COC(=O)COc1ccc(NS(=O)(=O)c2cccc([N+](=O)[O-])c2)cc1	RXFP1 antagonist -66, gsp antag inconclusive
CCOC(=O)C1(Cc2ccccc2C(F)(F)F)CCN(C2CCC2)CC1	none (no result: gsp antag)
Cc1ccc(Cl)cc1-n1ncc2c(NCc3ccc(F)cc3)ncnc21	RXFP1 antagonist -65 (no result: Akt phos inh, gsp antag, gsp agonist)
CCC(Sc1ccc2nnc(-c3cccnc3)n2n1)C(=O)O (centres undefined)	RXFP1 ag 14µM, gsp agonist 2.5µM (no result: RXFP1 antagonist)
CCCCOc1cccc(C(=O)N(Cc2cccs2)c2ccc(OC)cc2)c1	none (no result: Akt phos inh, gsp antag, gsp agonist)
O=C(Cn1nnc(-c2ccccc2)n1)N=Nc1c(O)[nH]c2ccccc12	Akt phos inh -105%
Cc1ccc(-c2c(C(=O)N/N=C/c3ccc4c(c3)OCO4)nnn2-c2nonc2N)cc1	gsp antag 25µM
COC(=O)C1=C(O)C2(C(=O)O)CC(C(=O)OC)=C(O)C(C(=O)O)(C1)C2	none
Cc1onc(-c2c(F)cccc2Cl)c1C(=O)NCc1ccccn1	Akt phos inh -109%
Cc1ccccc1NC(=S)c1ccc2ccccc2n1	none
CN1CCN(N)CC1	none (no result: Akt phos inh, RXFP1 ag, gsp antag, gsp agonist)
COc1ccc(NC(=O)c2cc(-c3ccc(OC)c(OC)c3)on2)cc1OC	Akt phos inh -88%
CC(C(O)c1ccccc1)N(C)CCOC(c1ccccc1)c1ccccc1 (centres undefined)	none (no result: Akt phos inh, RXFP1 ag, gsp antag, gsp agonist)
Cc1nc2ccc(S(=O)(=O)NCC(=O)N3CCN(c4ccccn4)CC3)cc2s1	Akt phos inh -117%
CCCOC(=O)c1ccc(NC(=O)C2CCCO2)cc1 (centres undefined)	Akt phos inh -119%, gsp agonist inconclusive
CC(C)CCNC(=O)CN1C(=O)CSc2ccc(S(=O)(=O)N3CCC(C)CC3)cc21	none (no result: Akt phos inh, gsp antag, gsp agonist)
COc1ccc(NC(=O)c2cc(-c3ccc(C)cc3)on2)cc1OC	none
Nc1c(-c2nc(-c3ccccc3)cs2)c2ccccn2c1C(=O)c1ccc2c(c1)OCO2	none (no result: Akt phos inh, gsp antag, gsp agonist)
O=C(Nc1ccccc1N1CCOCC1)c1ccccc1NS(=O)(=O)c1ccc(F)c(F)c1	gsp antag 3.5µM
O=C1CSC(=S)N1N=Cc1cccc(OCc2ccccc2)c1	RXFP1 antagonist -95 (no result: RXFP1 ag, gsp antag)
O=C(Nc1ccc2c(c1)OCO2)N1CCN(C/C=C/c2ccccc2)CC1	Akt phos inh -83%
COc1ccccc1C(=O)Nc1c(C(=O)N(C)c2ccccc2)sc2nc(C)cc(C)c12	none (no result: Akt phos inh, gsp antag, gsp agonist)
Cc1nn(-c2ccccc2)c(C)c1/C=N/n1c(-c2ccccc2Br)n[nH]c1=S	none
CCN(C(=O)c1ccco1)c1nnc(-c2ccc(OC)cc2)s1	RXFP1 ag inconclusive, gsp agonist 32µM
CCc1ccc(NCc2cc3cc4c(cc3n(CC(=O)Nc3cccc(OC)c3)c2=O)OCO4)cc1	none (no result: RXFP1 antagonist, Akt phos inh, gsp antag, gsp agonist)
O=C(COc1ccccc1F)Nc1ccc2nc(SCC(=O)N3CCCC3)sc2c1	none (no result: Akt phos inh, gsp antag, gsp agonist)
CCSc1nnc(NC(=O)c2ccc3ccccc3n2)s1	RXFP1 antagonist inconclusive, Akt phos inh -95%
Cc1cccc(C)c1N1CCN(C(=O)c2ccc3c(c2)OCO3)CC1	RXFP1 antagonist -62

Screening data deposited in PubChem by National Center for Advancing Translational Sciences (NCATS).
